# Laboratory results reported in PubChem BioAssay (Tox21).
# “And” between values parts separate entries of the source, which are not always exact repeats. Equal entries are not always repeated. Inconclusive results are not listed. Where a call stands in place of a potency, no number is given. The source holds several records for some structures; these can differ, active in one and inactive in another. The source made the active and inactive calls. The call rests on the fitted dose curve; in most records, active means well fitted cell-killing curve with a large enough effect in the repeat runs; inconclusive means weak or mixed curves, or effect the other way; inactive means flat fitted curve, though single readings scatter.
# Test: qHTS assay to identify small molecule agonists of the sonic hedgehog signaling (Shh) pathway - cell viability counter screen (AID 1259366); further: nearly all actives have a fitted effect of over 50% in size
# Details: NIH/3T3 Gli1-Luc viability, CellTiter-Fluor, 24 h; series mostly up to 92.4 µM
# Excerpt: National Center for Advancing Translational Sciences [NCATS]
# NIH Chemical Genomics Center [NCGC]
# U.S. Environmental Protection Agency [EPA]
# National Institutes of Environmental Health Sciences [NIEHS]
# National Toxicology Program [NTP]
# U.S. Food and Drug Administration [FDA]
# The sonic hedgehog (Shh) pathway is essential for normal embryonic development. Dysregulation of the Shh pathway can cause severe developmental defects in organs. Therefore chemicals that interfere with the pathway are potential developmental toxicants. A cell line designated 3T3Gli1-Luc (DMB/OARSA/CFSAN/FDA, Laurel, MD), a NIH/3T3 derived clone containing stably integrated Gli1-Luc reporter is used to detect chemical interference of the Shh pathway, by changes in the expression of the firefly Luc gene under the control of the Gli1 transcriptional response element. This cell line was used to screen Tox21 libraries for identifying and prioritizing the potential developmental toxicants that interfere Shh pathway. The cytotoxicity of the compounds was tested in parallel by measuring the cell viability using CellTiter-Fluor assay system (Promega, Madison, WI) in the same wells.
# Tox21 Assay Protocol Summary:
# 3T3 Gli1-Luc cells were dispensed at 2,000 per well in 5uL of culture medium into white solid bottom 1536-well plates (Greiner Bio-One, Monroe, NC) using a Multidrop Combi (Thermo Scientific, Waltham, MA) dispenser. The assay plates were incubated at 37 C and 5% CO2 for 4hr, and then 23nL of compounds dissolved in DMSO and positive control were transferred using a Pintool station (Wako, San Diego, CA). The assay plates were incubated at 37C and 5% CO2 for 24hr. For viability read, after 23hr of compound treatment, 1uL of CellTiter-Fluor reagent (Promega Corporation, Madison, WI) was added to each well of the assay plates using Flying Reagent Dispenser (FRD, Aurora Discovery, San Diego, CA) and incubated the assay plates at 37C for 1hr. The fluorescence signal was quantified using a ViewLux plate reader (Perkin Elmer, Shelton, CT).
# Potency means the concentration at half of the fitted maximal effect.
row,Compound,Potency
1,OCCc1ccccc1,inactive
2,CCCNC(=O)NS(=O)(=O)c1ccc(Cl)cc1,inactive
3,O=C(O)CS,inactive and 30.9 µM (active)
4,O=C(O)c1cccc([N+](=O)[O-])c1,inactive
5,O=C(O)c1cc(N=Nc2ccc(S(=O)(=O)Nc3ccccn3)cc2)ccc1O,21.8 µM (active) and 24.3 µM (active)
6,CC(O)C(=O)O (stereo not given),inactive
7,Nc1ccn([C@H]2CC[C@@H](CO)O2)c(=O)n1,inactive
8,CCCCCCCCCCCCCCCC(=O)O,inactive
9,CCCCOC(=O)CC(CC(=O)OCCCC)(OC(C)=O)C(=O)OCCCC,inactive
10,O=C(O)C(=O)O,inactive
11,Cc1cc(=O)[nH]c(=S)[nH]1,inactive
12,CNC[C@H](O)c1cccc(O)c1,inactive
13,c1ccc2[nH]ccc2c1,inactive
14,O=C(O)CCC(=O)O,inactive
15,Cc1noc(NS(=O)(=O)c2ccc(N)cc2)c1C,inactive
16,Nc1ccc(S(=O)(=O)c2ccc(N)cc2)cc1,inactive
17,NC(=O)NC1NC(=O)NC1=O (stereo not given),inactive
18,COc1ccc2[nH]cc(CCNC(C)=O)c2c1,inactive
19,O=NO,inactive
20,Cn1cc[nH]c1=S,inactive

row,Compound,Potency
1,NC(N)=NC(=O)c1nc(Cl)c(N)nc1N,inactive
2,Cc1ccc(C)c(OCCCC(C)(C)C(=O)O)c1,inactive
3,CC(O)CO (stereo not given),inactive
4,O=C1CN(/N=C/c2ccc([N+](=O)[O-])o2)C(=O)N1,48.6 µM (active)
5,CC1(C)[C@@H]2CC[C@@]1(C)C(=O)C2,inactive
6,C/C=C/c1ccc(OC)cc1,inactive
7,O=C(O)c1[nH]n(-c2ccc(S(=O)(=O)O)cc2)c(=O)c1N=Nc1ccc(S(=O)(=O)O)cc1,27.4 µM (active) and 25.5 µM (active)
8,C[C@]12C=CC(=O)C=C1CC[C@@H]1[C@@H]2[C@@H](O)C[C@@]2(C)[C@H]1CC[C@]2(O)C(=O)CO,inactive
9,O=C(O)/C=C\C(=O)O,inactive
10,Cc1cn([C@H]2C[C@H](N=[N+]=[N-])[C@@H](CO)O2)c(=O)[nH]c1=O,inactive
11,O=c1cc[nH]c(=S)[nH]1,inactive
12,O=C(c1ccccc1)c1ccccc1,inactive
13,N=C(N)c1ccc(OCCCCCOc2ccc(C(=N)N)cc2)cc1,inactive
14,CCCC(CCC)C(=O)O,inactive
15,CCCN(CCC)S(=O)(=O)c1ccc(C(=O)O)cc1,inactive
16,Cc1ccc(O)cc1,inactive
17,CC(=O)NS(=O)(=O)c1ccc(N)cc1,inactive
18,CCCCC1C(=O)N(c2ccccc2)N(c2ccccc2)C1=O,inactive
19,NNC(=O)c1ccncc1,inactive
20,O=C(O)c1cccnc1,inactive
